Measurements published in PubChem BioAssay AID1053115 (Broad Institute, 2014).
Entries with a potency or affinity are not part of this list. Active and inactive are the calls of the source.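 How the source made its calls: active means cytotoxic compounds whose fitted half-maximal concentration is at most twice the top valid tested dose; inconclusive means flat curve showing 30 to 70% signal loss, or poor fit; inactive means the rest.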

Experiment: viability loss in A549 lung cells – cell-based, 24 h, CellTiter-Glo luminescence, cherry-picks, cytotoxicity control, dose response (AID 1053115)
Details: CellTiter-Glo ATP luminescence; series mostly up to 30 µM

| SMILES | outcome |
| --- | --- |
| C[C@@H](O)C#Cc1ccc2c(c1)O[C@@H](CN(C)Cc1cccnc1)[C@@H](C)CN([C@@H](C)CO)S2(=O)=O | inactive |
| CN1c2ccc(C#Cc3cccnc3)cc2[C@H]2[C@H](CCN2C(=O)C2CCCCC2)[C@H]1CO | inactive |
| COc1ccccc1CN1CC[C@H]2[C@H](CO)Nc3ccc(-c4ccc(C(=O)N(C)C)cc4)cc3[C@H]21 | inactive |
| C[C@@H]1CN([C@@H](C)CO)S(=O)(=O)c2ccc(C#C[C@@H](C)O)cc2O[C@H]1CN(C)Cc1ccccc1 | inactive |
| C[C@H](CO)N1C[C@H](C)[C@H](CN(C)Cc2ccccc2)Oc2cc(C#C[C@@H](C)O)ccc2S1(=O)=O | inactive |
| CN1CCN(C(=O)c2cc3c(c(-c4cccc(C#CCC5CCCC5)c4)n2)[C@@H](CCO)N(S(=O)C(C)(C)C)C3)CC1 (stereo partly specified) | inactive |
| C[C@H](CO)N1C[C@H](C)[C@@H](CN(C)S(=O)(=O)c2ccc(Cl)cc2)Oc2c(NS(=O)(=O)c3cn(C)cn3)cccc2C1=O | inactive |
| CN1c2ccc(C#Cc3cccnc3)cc2[C@@H]2[C@@H](CCN2C(=O)C2CCCCC2)[C@H]1CO | inactive |
| N#Cc1ccc(-c2ccc3c(c2)[C@@H]2[C@@H](CCN2C(=O)C2CCCCC2)[C@@H](CO)N3)cc1 | inactive |
| C[C@H](O)C#Cc1ccc2c(c1)O[C@H](CN(C)Cc1ccc(-c3ccccc3)cc1)[C@H](C)CN([C@@H](C)CO)S2(=O)=O | inactive |
| C[C@@H]1CN([C@H](C)CO)S(=O)(=O)c2ccc(C#C[C@@H](C)O)cc2O[C@@H]1CN(C)Cc1ccccc1 | inactive |
